Source: PubChem BioAssay AID652016 (National Center for Advancing Translational Sciences (NCATS), 2013)
Records with an inconclusive call do not appear. Activity calls are given as the source filed them. Calls come from the whole dose curve; as a rule, active = well fitted inhibition curve with a large enough effect; inconclusive = small, poorly fitted or top-dose-only effect; inactive = flat fitted curve, though single readings scatter.

biological target: Luciferin 4-monooxygenase (Photinus pyralis) (UniProt P08659); experiment: qHTS Assay for Inhibitors of Firefly Luciferase from the GSK Published Protein Kinase Inhibitor Set; conditions: purified firefly luciferase, luminescence inhibition; series mostly up to 57.5 µM; activity change, negative = inhibition: at the top concentration
Sequence (P08659 whole entry, looked up): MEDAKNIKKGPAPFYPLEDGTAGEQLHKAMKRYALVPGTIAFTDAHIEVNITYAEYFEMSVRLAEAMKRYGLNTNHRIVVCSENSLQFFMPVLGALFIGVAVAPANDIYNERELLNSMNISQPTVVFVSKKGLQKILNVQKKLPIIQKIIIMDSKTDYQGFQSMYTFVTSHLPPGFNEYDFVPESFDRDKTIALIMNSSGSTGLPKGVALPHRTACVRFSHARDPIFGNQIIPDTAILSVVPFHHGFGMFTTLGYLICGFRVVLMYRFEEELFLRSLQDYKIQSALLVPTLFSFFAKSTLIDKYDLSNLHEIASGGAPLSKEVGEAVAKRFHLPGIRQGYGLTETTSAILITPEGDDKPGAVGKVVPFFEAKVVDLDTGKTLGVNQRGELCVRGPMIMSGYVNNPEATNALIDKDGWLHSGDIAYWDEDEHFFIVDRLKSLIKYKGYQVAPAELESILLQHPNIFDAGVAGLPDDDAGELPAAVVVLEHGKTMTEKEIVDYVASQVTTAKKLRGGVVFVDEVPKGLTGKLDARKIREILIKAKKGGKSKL
Outline: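 Purified P. pyralis luciferase, 10nM, with 10uM D-luciferin and 10uM ATP in 50mM Tris acetate pH 7.5, 10mM Mg acetate, 0.01% Tween-20, 0.05% BSA. Titration ~60uM to 300pM; luminescence read after about 5 min.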
% is set by controls: 0 for no effect and ±100 for the full control effect; potency is the fitted concentration of half-maximal effect.

Activity change, negative = inhibition, inactive:
Fc1cccc(COc2ccc(Nc3ncnc4sc(-c5ccco5)cc34)cc2Cl)c1 10.4%
COC(=O)c1cncc(C=Cc2c(C)cc(O)cc2C)c1 -5.74%
COc1cc2c(cc1Nc1nc(Nc3cccc(F)c3C(N)=O)c3cc[nH]c3n1)N(C(=O)CN1CCN(C(C)C)CC1)CC2 4.88%
COc1cc(N2CCN(C(C)C)CC2)ccc1Nc1nc(Nc2cccc3ncccc23)c2cc[nH]c2n1 39.4%
NC(=O)c1ccc2c(-c3ccnc(NCCCO)n3)c(-c3ccc(F)cc3)nn2c1 -9.6%
Fc1cccc(COc2ccc(Nc3ncnc4cc(-c5ccc[nH]5)sc34)cc2Cl)c1 -9.56%
COc1ccc(-c2nn3ncccc3c2-c2ccnc(Nc3ccc4c(c3)OCCO4)n2)cc1 -11%
Fc1cccc(COc2ccc(Nc3ncncc3C#Cc3ccccc3)cc2Cl)c1 1.29%
Fc1cccc(COc2ccc(Nc3ncnc4sc(-c5cccs5)cc34)cc2Cl)c1 -18.1%
NC(=O)c1ccc(-c2nc(-c3ccc4c(c3)OCO4)c(-c3ccccn3)[nH]2)cc1 -16.4%
CCc1nn2ncccc2c1-c1ccnc(NC2CC2)n1 8.67%
Cc1nnc(-c2cccc(-c3ccc(C(=O)NCC4CC4)cc3)c2)o1 -8%
COc1ccc2cc(-c3c(-c4ccncc4)nc(-c4ccc(S(C)(=O)=O)cc4C)n3C)ccc2c1 -2.8%

Potency, active:
NC(=O)c1cccc(Nc2nccc(Nc3cccc(F)c3)n2)c1 730 nM
CCn1c(-c2nonc2N)nc2cnc(Oc3cccc(NC(=O)c4ccc(N(C)C)cc4)c3)cc21 1030 nM
